Screening data (PubChem BioAssay)
Giardia FBPA inh: blocks Giardia fructose-bisphosphate aldolase activity; Potency, µM (titrated, usually from 59.6 µM), without a hit: at the highest dose activity, negative = inhibition, most hits filed as inhibitors; purified Giardia FBPA; A8B2U2; 0.71% of 290,000 active; also: nearly all actives have a fitted effect of over 55% in size
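40 nM FBPA preincubated 10 min at RT with compound (up to 57.5 uM final), then substrate plus GAPDH/TPI/NAD/arsenate coupling and diaphorase/resazurin added. Fluorescence read after 20 min at RT, 525/598 nm.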
TbPYK inhibitor: inhibitors of Trypanosoma brucei pyruvate kinase. Q57TT1. TbPYK enzyme, Kinase-Glo Plus ATP luminescence, 45 min. Potency, µM (titrated, usually from 76.8 µM), for inactives: at the highest dose activity, negative = inhibition, actives largely listed as inhibitors. 0.12% of 410,000 active. AID 624173; also: nearly all actives have a fitted effect of over 50% in size
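T. brucei PYK with substrate was exposed to pin-transferred compounds across a concentration series, then started with 130 uM ADP (final). After 45 min at room temperature, Kinase-Glo Plus luminescence was read, normalized and curve-fitted.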
LmPK inh: blocks Leishmania mexicana pyruvate kinase activity; Q27686; purified LmPK, Kinase-Glo ATP luminescence, 1 h; Potency, µM (doses to about 57.5 µM), without a hit: top-dose activity change, negative = inhibition, actives largely listed as inhibitors; 0.37% of 290,000 active
Target sequence (Q27686 whole entry, looked up): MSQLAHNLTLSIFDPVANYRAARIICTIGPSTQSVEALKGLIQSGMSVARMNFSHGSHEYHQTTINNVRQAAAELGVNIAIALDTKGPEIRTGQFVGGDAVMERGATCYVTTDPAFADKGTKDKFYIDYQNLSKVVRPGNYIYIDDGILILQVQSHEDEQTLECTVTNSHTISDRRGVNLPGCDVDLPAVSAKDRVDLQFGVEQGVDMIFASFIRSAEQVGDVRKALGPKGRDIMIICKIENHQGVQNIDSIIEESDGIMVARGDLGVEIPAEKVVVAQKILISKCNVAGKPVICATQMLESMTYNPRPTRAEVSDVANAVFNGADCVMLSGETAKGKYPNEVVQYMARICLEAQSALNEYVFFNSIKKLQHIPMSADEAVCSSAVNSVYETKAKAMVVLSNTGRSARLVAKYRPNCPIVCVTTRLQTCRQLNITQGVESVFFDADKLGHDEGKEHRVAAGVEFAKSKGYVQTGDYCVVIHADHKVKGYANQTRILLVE
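In 50 mM imidazole pH 7.2 with 7 mM MgCl2, LmPK (0.1 nM) turned over PEP (0.5 mM) and ADP (0.1 mM) for 1 h at room temperature. Luciferase read-out of ATP.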
RE007 growth inh: less growth of the S. pombe RE007 Vpr strain | 0.21% of 360,000 active | S. pombe RE007 Vpr strain, BacTiter-Glo ATP luminescence, 24 h | Potency, µM (series often up to 92.2 µM), for inactives: at the highest dose activity change, negative = less growth, usual class: inhibitors | AID 651644; active = well fitted falling curve with a large enough effect; inconclusive = small, poorly fitted or top-dose-only effect; inactive = no such curve, though single readings can be large or run the other way; also: nearly all actives have a fitted effect of over 50% in size
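Fission yeast strain RE007, carrying one chromosomally integrated HIV-1 vpr copy, was seeded at OD 0.01 in PMG+AL medium with 23 nL pinned compound. After 24 h at 30 °C and 99% humidity, viability was read by BacTiter-Glo luminescence.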
* marks the source's active call; other numbers are inactive results; ? = inconclusive; . = no result given; [ ] = dose if it differs, or a comment. Only some compounds are listed: those with a hit (about 0.95% of all), similar ones and a draw of the others. Unless noted, calls follow the shape of the dose curve; as a rule, active = well fitted curve in the direction sought with a large enough effect; inconclusive = small, poorly fitted or top-dose-only effect, or another doubt; inactive = no such curve, though single readings can be large; an effect the other way counts as inactive or inconclusive. % is scaled to controls: 0 for no effect and ±100 for the full control effect; potency is read from the fitted curve at half-maximal effect.

SMILES | Giardia FBPA inh | TbPYK inhibitor | LmPK inh | RE007 growth inh
Cn1c2c(c(=O)c3ccccc31)C[C@@H](O)C(C)(C)O2 | 1% | . | . | .
COCCn1c(C)cc(O)c(C(c2ccccc2F)N2CCN(c3ccccc3)CC2)c1=O (stereo unspecified) | . | 9% | . | .
CCC1CCCCN1C(=O)c1ccc([N+](=O)[O-])o1 (stereo unspecified) | 8% | 1% | 0% | -21%
Brc1ccc(-c2nc(-c3ccccn3)no2)o1 | 7% | -13% | 32µM* | ?
COc1cccc(-c2ccc3ncnc(N4CCNCC4)c3c2)c1 | 2% | . | . | .
CCOc1cc(/C=N/N=C2/NC(=O)C(CC(=O)O)S2)ccc1OCc1ccc(Cl)cc1 (stereo unspecified) | 6% | ? | 13µM* | 2%
COc1ccc(C(=O)NNC(=S)NC(=O)/C=C/c2cccs2)cc1 | 1% | -10% | 25µM* | -12%
CC1(C)CC(=O)C(/C=N/c2ccccn2)=C(O)C1 | 12% | 4% | -9% | 1%
CCn1nccc1C(=O)Nc1ccc(Cl)cn1 | -4% | -13% | 28µM* | -6%
CC(=O)N1CCN(C(=O)CC2OC(=O)c3ccccc32)CC1 (stereo unspecified) | -22% | -8% | 5% | 45µM*
S=c1[nH]nc(-c2cccnc2)n1C1CCCCC1 | -23% | ? | 8.9µM* | 0%
COC(=O)c1cc2c(cc1[N+](=O)[O-])OCO2 | 3% | 0% | -9% | 11%
C=CCN(CC=C)C(=O)c1c(OC)cccc1OC | 4% | -2% | 1% | -3%
CC(=O)NC1=C(N(C)C2CCS(=O)(=O)C2)C(=O)c2ccccc2C1=O (stereo unspecified) | 0.13µM* | -10% | -2% | -16%
N#Cc1ccc(N2CCN(C(=O)c3cccs3)CC2)c(F)c1 | -4% | -9% | -7% | -3%
COC(=O)c1cccc(N2CCCC2=O)c1 | 5% | -1% | 0% | 0%
O=C(Nc1ccc(OCc2ccccc2)cc1)Nc1ccccc1C(=O)NCCCN1CCOCC1 | 5% | ? | 14µM* | -27%
CC(=O)c1ccc(NC(=S)Nc2cccc3cnccc23)cc1 | 2µM* | -13% | 5% | -29%
Cc1ccc2c(c1)c1ccc3c(c1n2C)C(=O)C=CC3=O | ? | ? | ? | -9%
CNC(=O)Oc1cccc(-c2cn3cc(Cl)ccc3n2)c1 | -16% | -23% | 14µM* | ?
Cc1cc(-c2n[nH]c(=S)n2Cc2ccccc2)cs1 | 11% | 3.5µM* | ? | 11%
Cc1ccc2nc(-c3ccccn3)[nH]c2c1 | 11% | ? | 22µM* | ?
C/C(=N/NC(=O)c1cc(C2CC2)[nH]n1)c1cccs1 | 1% | -5% | 22µM* | 11%
CC(C)Cn1cc(C(=O)N2CCN(c3cccc(Cl)c3)CC2)c2c3ccccc3n(C)c2c1=O | . | -5% | . | .
CN1CCc2cccc3c2[C@H]1Cc1ccc(O)c(O)c1-3 | ? | ? | 5% | -10%[18.4 µM]
SMILES | Giardia FBPA inh | TbPYK inhibitor | LmPK inh | RE007 growth inh
CCOc1cccc(C(=O)c2ccc(O)c(O)c2O)c1 | 20µM* | . | . | .
CC(C)OC(=O)c1c(N)n(Cc2ccco2)c2nc3ccccc3nc12 | ? | -16% | -1% | -7%
CCc1ccc(-c2nn(CC(=O)NCc3ccccc3)c3c2cnc2ccc(F)cc23)cc1 | . | 1% | . | .
c1ccc(-c2ccc(-c3nc(-c4ccncc4)no3)cc2)cc1 | -1% | -11% | 8% | 13%
O=C(Nc1ccc([N+](=O)[O-])cc1)C(=O)Nc1cccc(C(=O)O)c1 | 0% | ? | 25µM* | ?
CCOC(=O)C1=C(C)NC(C)=C(C(=O)OC)[C@@H]1c1cccc([N+](=O)[O-])c1 | 2%[21.7 µM] | . | . | .
CC1=CC(=O)C=C(C)C1=NOS(=O)(=O)c1ccccc1 | 4µM* | 5% | 3% | ?
COc1ccc(CCN(C)C2CC(=O)N(c3ccccc3)C2=O)cc1OC (stereo unspecified) | -2% | -2% | 1% | 6.3µM*
O=C1CC(N2CCSCC2)C(=O)N1c1ccc(Br)cc1 (stereo unspecified) | 2% | -5% | 6% | ?
CC1CCN(C2CC(=O)N(c3ccc(Br)cc3Br)C2=O)CC1 (stereo unspecified) | 0% | -2% | 4% | 40µM*
Cc1[nH][nH]c(=O)c1C(c1ccc(-c2ccc(Cl)c(C(=O)O)c2)o1)c1c(C)[nH][nH]c1=O | 7.1µM* | -17% | 0% | -28%
COc1ccccc1OCC#CCN1CCCC1 | ? | 0% | -2% | -8%
S=c1[nH]nc(-c2ccco2)n1/N=C/c1ccccn1 | ? | . | 3% | .
NC(=O)NC(CC(=O)NCc1ccc2c(c1)OCO2)c1ccccc1Cl (stereo unspecified) | 4% | 1% | -4% | 5%
COc1ccccc1-c1nc(-c2ccccn2)no1 | 1% | ? | 4.5µM* | ?
COc1ccc(OC)c(-n2c(-c3cc(-c4ccco4)[nH]n3)n[nH]c2=S)c1 | 0% | 3.2µM* | 5% | 8%
Cc1ccc(-n2sc3cc(F)ccc3c2=O)c(C)c1 | . | 10µM* | . | 11µM*
CN=C1N[C@H](c2ccccc2)N(c2ccccc2)S1 | 22µM* | . | . | .
Cc1nc(Nc2nc3ccccc3o2)nc2c1CCC2 | -9% | 0% | 16µM* | -4%
COc1cccc(C(=O)COC(=O)c2cccs2)c1 | . | -3% | -13% | -26%
COc1c(C(=O)NC(=S)Nc2nnn(C)n2)cc2ccccc2c1Br | ? | -6% | 1% | -10%
Cc1cc(=O)[nH]c(N/N=C/c2c(C)nn(-c3ccccc3)c2C)n1 | -4% | 3% | 1% | 8%
c1c2c(cc3sc(N4CCOCC4)nc13)OCO2 | -5%[12.9 µM] | ? | 16µM* | ?
CCN1/C(=C/c2cc[n+](CCCS(=O)(=O)[O-])c3ccccc23)Sc2ccccc21 | -5% | -3% | -7% | -6%
CCn1c(SCC#N)nc2c(c1=O)C1(CCCC1)Cc1ccccc1-2 | 7% | 5% | 4% | 4%
O=C(Oc1c(CN2CCOCC2)cc(Cl)c2cccnc12)c1cccs1 | ? | 3% | -1% | 1%
O=C(c1ccoc1)N1CCN(c2cc(-c3cccnc3)nc3cc(-c4cccc(Cl)c4)nn23)CC1 | . | -7% | . | -24%
Cc1ccc(S(=O)(=O)N2CCN(C(=O)c3cc(S(=O)(=O)N(C)C)ccc3N3CCCC3)CC2)c(C)c1 | . | -4% | . | 7%
Cn1c(=O)c2[nH]c(=S)n(Cc3ccccc3)c2n(C)c1=O | . | 16µM* | . | 12%
OCC1O[C@@H](O[C@@H]2C(CO)OC(O)C(O)C2O)C(O)C(O)C1O (stereo partly specified) | . | 0% | . | .
